Source: PubChem
ELG1 DNA repair: ELG1-dependent DNA repair inhibition | HEK293T ELG1-luciferase reporter, luminescence, 16 h; DNA damage induced by 5-fluorouridine | hit rate 2.3% among 330,000 | Potency, µM (doses to about 46.1 µM), inactives show at the top dose activity change, negative = inhibition, most hits filed as inhibitors; further: potency means the concentration at half of the fitted maximal effect; nearly all actives have a fitted effect of over 55% in size
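In this reporter screen, reduction of luminescence relative to DMSO vehicle indicated activity. Compounds and 5-fluorouridine were added together to 2,000 cells per well, incubated for 16 hr at 37 °C, then developed with ONE-Glo.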
Gal4-VP16 FLuc: counter-screen for ROR gamma inhibitors: Gal4-VP16 reporter | Drosophila S2 Gal4-VP16 UAS-luciferase, luminescence, 20 h | hit rate 3.5% among 310,000 | Potency, µM (doses to about 53.6 µM), for the others: top-dose activity, negative = inhibition, usual class: inhibitors | AID 2546;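 further: Gal4-VP16 expression switched on by copper sulfate through the metallothionein promoter; potency means the concentration at half of the fitted maximal effect; nearly all actives have a fitted effect of over 50% in size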
IL-1B inflam inh: inflammasome signaling inhibition, IL-1 beta readout; THP-1 LPS/ATP IL-1B secretion, AlphaLISA, 16 h; hits give low values; activity change, % at 57.5 µM; hit rate 4.7% among 360,000; AID 743279; in the data active means activity change below about -50%; inconclusive means mostly about -30% to -49%
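THP-1 cells pretreated 1 hr with compounds (up to 57.5 uM final), then stimulated with LPS (250 ng/mL final) plus ATP (1.25 mM final); secreted IL-1B measured by AlphaLISA after 16 hr, decreased signal indicating inhibition.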
TDP1 cell noCPT: qHTS for Inhibitors of human tyrosyl-DNA phosphodiesterase 1 (TDP1): qHTS in cells in absence of CPT. DT40 Tdp1-/- hTDP1 cells, no CPT, ATP luminescence, 48 h. Potency, µM (highest dose often 46.2 µM), without a hit: top-dose activity change, negative = growth inhibition, hits mostly inhibitors. hit rate 15% among 420,000; further: potency means the concentration at half of the fitted maximal effect; nearly all actives have a fitted effect of over 55% in size
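Growth of hTDP1-complemented DT40 Tdp1-knockout cells is measured by ATP luminescence after at least 48 hr compound exposure at 37 °C, with DMSO substituting for the 20 nM CPT used in the parallel screen.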
DT40 TDP1 CPT: growth inhibition of DT40 Tdp1-/-;hTDP1 cells with camptothecin (screen for TDP1 inhibitors); chicken DT40 Tdp1-/-;hTDP1 cells + 20 nM CPT, ATP luminescence, 48 h; Potency, µM (top dose mostly 46.2 µM), for inactives: top-dose activity change, negative = growth inhibition, most hits filed as inhibitors; hit rate 12% among 420,000; further: potency means the concentration at half of the fitted maximal effect; nearly all actives have a fitted effect of over 55% in size
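Chicken DT40 Tdp1-/- cells complemented with human TDP1, 400 cells/well, exposed to compounds plus 20 nM camptothecin for at least 48 h at 37 C; viability read as ATP content by CellTiter-Glo luminescence.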
RORgamma inh: inhibitors of mouse ROR gamma transcriptional activity; Drosophila S2 Gal4-RORgamma UAS-luciferase reporter, 20 h; Potency, µM (highest dose often 53.6 µM), for inactives: at the highest dose activity change, negative = inhibition, usual class: inhibitors; hit rate 5.4% among 310,000; AID 2551; further: potency means the concentration at half of the fitted maximal effect; nearly all actives have a fitted effect of over 60% in size
Target sequence (P51450 whole entry, looked up, the tested form may be a part): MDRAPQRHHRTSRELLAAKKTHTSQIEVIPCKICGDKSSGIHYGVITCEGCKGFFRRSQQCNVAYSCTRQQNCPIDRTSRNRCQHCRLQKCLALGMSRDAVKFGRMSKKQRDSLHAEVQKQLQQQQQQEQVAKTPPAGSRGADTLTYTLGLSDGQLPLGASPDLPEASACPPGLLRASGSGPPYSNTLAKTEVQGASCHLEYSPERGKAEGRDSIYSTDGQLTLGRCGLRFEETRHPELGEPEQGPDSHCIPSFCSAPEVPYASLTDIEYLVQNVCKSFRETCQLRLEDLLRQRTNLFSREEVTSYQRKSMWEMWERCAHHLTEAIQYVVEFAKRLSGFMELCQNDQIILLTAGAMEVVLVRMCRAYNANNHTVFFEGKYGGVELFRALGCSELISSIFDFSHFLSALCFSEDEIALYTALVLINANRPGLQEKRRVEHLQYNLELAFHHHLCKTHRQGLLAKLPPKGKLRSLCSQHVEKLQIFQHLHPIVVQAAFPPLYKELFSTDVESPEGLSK
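Luminescence from a UAS-regulated Photinus luciferase reporter in stably transfected Drosophila Schneider cells is measured; decreased signal marks ROR gamma inhibition. Fusion expression is induced by 700 uM copper sulfate for 20 hr.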
Starred values were filed as active, the others as inactive; ? = inconclusive; / = no result shown. Shown are actives, neighbours in structure and some others; about 21% of the full set was active somewhere. Unless noted, the call rests on the fitted dose curve; in most records, active means well fitted curve in the direction sought with a large enough effect; inconclusive means small, poorly fitted or top-dose-only effect, or another doubt; inactive means no such curve, though single readings can be large; an effect the other way counts as inactive or inconclusive. On the % scale 0 is the no-effect control and ±100 the full control effect.

SMILES	ELG1 DNA repair	Gal4-VP16 FLuc	IL-1B inflam inh	TDP1 cell noCPT	DT40 TDP1 CPT	RORgamma inh
CS(=O)(=O)N1CCC(C(=O)Nc2ccccc2Sc2ccccc2)CC1	10%	5.6µM*	-3	-19%	-7%	?
COc1cc(O)c(C(CCN2CCCCC2)c2cc(OC)c(OC)c(OC)c2)c(OC)c1 (configuration not stated)	19%	3%	-26	-24%	?	-14%
CN(C)CCNC(=O)c1cc2c(s1)-c1ccccc1OC2	?	6%	-23	?	16µM*	-5%
CCCOc1ccc(-c2nonc2NC(=O)c2oc3ccc(Cl)cc3c2C)cc1OCCC	/	/	/	7.3µM*	?	/
CCCn1cnc2c(SCc3ccc(Cl)cc3)nc(N)nc21	/	/	-63*	?	?	/
CC(=O)NCCc1nc2ccccc2n1CCOc1ccccc1	6%	2%	-2	2%	-1%	0%
CCC(=O)c1c[nH]c(C(=O)N2CCOCC2)c1	0%	-10%	3	1%	-1%	8%
O=C1NC[C@H](Cc2ccc(O)cc2)N(C[C@@H]2CCCN2C[C@H](Cc2ccc(O)cc2)N2C[C@H](Cc3ccccc3)N(CC3CCCCC3)C(=O)C2=O)C1=O	/	/	0	-18%	-13%	/
NC(=O)C1CCCN1Cc1ccc2c(c1)OCO2 (configuration not stated)	/	/	0	-5%	8%	/
CC(OC(=O)C1=Cc2ccccc2OC1)C(=O)NCc1ccco1 (configuration not stated)	-5%	-3%	-10	?	-8%	7%
Cc1nnc(SCCn2c(N3CCCC(C)C3)nc3c2c(=O)[nH]c(=O)n3C)s1 (configuration not stated)	-6%	1%	23	-14%	-23%	-7%
Cc1ccc2nc(C)cc(N/N=C/c3ccccc3O)c2c1	18%	7.9µM*	-18	-12%	-10%	5.6µM*
CC1=CCC2C(=O)N(C(C)c3ccccc3)C(=O)C2C1 (configuration not stated)	5%	4%	-7	-2%	-2%	6%
CCC(C)c1nc2c(c(N3CCC3=O)c1-c1ccccc1)CCCC2 (configuration not stated)	/	/	6	?	18µM*	/
O=C(Nc1ccncc1)c1cccc(S(=O)(=O)N2CCN(c3ccc(F)cc3)CC2)c1	?	/	?	21µM*	21µM*	/
CC(=O)Nc1cccc(-c2ccnc3c2CC(C(=O)NCCC(F)(F)F)O3)c1 (configuration not stated)	/	/	35	23µM*	?	/
Cc1cc(C)n(-c2nc(NCCC(C)C)c3c4c(sc3n2)COC(C)(C)C4)n1	18µM*	-12%	-2	16µM*	9.2µM*	0.63µM*
O=CNc1cc(-c2ccoc2)cn2c(-c3ccc(F)cc3)cnc12	/	/	23	23µM*	13µM*	/
Cc1cc(F)ccc1NC(=O)C(c1ccccc1)N1Cc2ccccc2C1=O (configuration not stated)	/	/	/	-12%	3%	/
CC(=O)Nc1nonc1-c1nnc(SCC(=O)Nc2ccccc2Cl)n1C	/	/	/	-25%	-4%	/
CCCCNC(=O)c1ccc2c(=O)n(-c3ccccc3)c(=O)[nH]c2c1	/	/	/	3%	-24%	/
CCc1ccc(-n2nc3cc(C)c(NC(=O)c4cccc5ccccc45)cc3n2)cc1	/	/	/	?	21µM*	/
COCCn1c(SCC(=O)c2[nH]c(C)c(C(C)=O)c2C)nc2ccccc21	26µM*	13%	-1	?	?	13%
CSc1ccc(NC(=O)NCCCN2CCC(Cc3ccccc3)CC2)cc1	0%	4%	-54*	23µM*	?	?
Cc1ccc(C)c(N2CCN(C(=O)Cn3cccc3)CC2)c1	-29%	-2%	0	-22%	?	36%
